Source: PubChem BioAssay AID651812 (National Center for Advancing Translational Sciences (NCATS), 2012)
Among all 2,100 compounds or so, about 650 (31%) were called active. About 16% were inconclusive and are not listed. The call rests on the fitted dose curve; in most records, active means well fitted inhibition curve with a large enough effect; inconclusive means small, poorly fitted or top-dose-only effect; inactive means flat fitted curve, though single readings scatter. The list shows a part of the results. A call without a number means that no potency is given here.

Experiment: qHTS for inhibitors of Vif-A3G interactions: Cherry picks; further: nearly all actives have a fitted effect of over 80% in size
Conditions: HeLa A3G-eYFP + Vif (tagged APOBEC3G with the HIV-1 protein that degrades it), 24 h; Potency: eYFP fluorescence increase; series mostly up to 36.9 µM
How it was run: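 Cherry-picked compounds tested at several concentrations on A3G-eYFP/Vif HeLa cells for 24 hours; loss of Vif-driven degradation read as eYFP fluorescence by cytometric plate imaging, 488 nm excitation, 500-530 nm emission.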
Potency means the concentration at half of the fitted maximal effect.

SMILES | Potency
COc1cccc(Cn2c(-c3nonc3N)nc3ccccc32)c1 | inactive
Cc1cc(N2CCN(Cc3cn(C)nc3-c3ccccc3F)CC2)cc(C)n1 | inactive
Cc1c(C(=O)N/N=C/C(C)C)[nH]c2c([N+](=O)[O-])cccc12 | inactive
Cn1nnnc1SCc1nc2scc(-c3ccc(Cl)cc3)c2c(=O)[nH]1 | inactive
COc1ccc(NC(=O)C2(C)Cc3c(-c4ccc5c(c4)OCO5)ccnc3O2)cn1 (stereo not drawn) | inactive
OCC[n+]1ccc(/C=C/c2c[nH]c3ccccc23)cc1 | 10.3 µM (active)
Cc1cc(C(F)(F)F)c(C#N)c(SCC(=O)Nc2nc3ccccc3s2)n1 | 18.4 µM (active)
C1=Cc2ccccc2/C1=C\c1cc2c3c(c1)CCCN3CCC2 | 18.4 µM (active)
COc1ccc2nc(SCC(=O)N3CC(=O)Nc4ccccc43)c(C#N)cc2c1 | 23.1 µM (active)
Cc1ccc(/C=C/c2ccc(N(C)C)cc2)[n+](C)c1 | 14 µM (active)
Cc1oc(C)c2c(=O)ccc3c(c12)OC(N)=C(C#N)C3c1ccc(F)cc1 (stereo not drawn) | inactive
COc1ccc(C(=O)c2sc3nc(C)cc(-c4cccs4)c3c2N)cc1 | 18.4 µM (active)
Cc1cc(C)cc(NC(=S)NC(=O)C2CC2)c1 | inactive
CC(=O)Nc1cccc(-c2ccnc3c2CC(C(=O)NCc2cccs2)O3)c1 (stereo not drawn) | inactive
COc1ccc(/C=N/NC(=O)c2cc(OC)c(OC)c(OC)c2)cc1CN1CCc2cc(OC)c(OC)cc2C1C (stereo not drawn) | inactive
COc1cc2c(cc1OC)CN(C(=O)c1cc(=O)c3ccccc3o1)CC2 | inactive
Cc1ccc(NS(=O)(=O)c2cc([N+](=O)[O-])ccc2N/N=C/c2sc(N3CCOCC3)nc2-c2ccccc2)c(C)c1 | 0.158 µM (active)
c1ccc(N=Nc2ccc3cccccc2-3)cc1 | inactive
C=CCN1C=CC(=CC=C(C#N)C#N)C=C1 | 14 µM (active)
COc1ccc2c(C)cc(SCC#N)nc2c1 | 18.4 µM (active)
N=C1C(c2nc3ccccc3[nH]2)=C(O)CN1c1ccccc1 | inactive

SMILES | Potency
O=C(NCc1cccnc1)c1cccc(NS(=O)(=O)c2ccc(Br)cc2)c1 | inactive
COc1cc(/C=N/NC(=O)c2[nH]nc3c2CCc2ccccc2-3)ccc1O | inactive
C=CCN=c1scc(-c2ccc(F)cc2)n1/N=C/c1ccccn1 | inactive
CCOC(=O)N1CCN(C(=O)c2cc(-c3ccc(OCC)cc3)nc3ccccc23)CC1 | inactive
CCOc1cc(C#N)c(NC(=O)c2cccnc2)cc1OCC | inactive
COc1ccc(COn2c(=O)c(C)[n+]([O-])c3ccccc32)cc1OC | inactive
O=c1[nH]c2ccccc2nc1/C=C(\O)c1cccs1 | 18.4 µM (active)
CCCOc1cc(N(CC)CC)ccc1/C=C(/C#N)c1nc2ccc(C)cc2[nH]1 | 18.4 µM (active)
CCOc1cc(N(CC)CC)ccc1/C=C(/C#N)c1nc2ccccc2[nH]1 | 4.61 µM (active)
COc1ccc(NC(=O)c2ccc3c(c2)c(C)c(C)n3Cc2ccc(F)cc2)cc1 | inactive
O=C(NC(=S)Nc1ccc(-c2ccccc2)cc1)c1ccccc1 | inactive
COC(=O)c1c(N2C(=O)[C@H]3[C@@H](C2=O)[C@]2(C(=O)Nc4c(C)cccc42)N2CCC[C@@H]32)sc(C)c1C | inactive
N#C/C(=C\c1ccc(Cl)cc1)c1nc2ncccc2[nH]1 | inactive
O=C(NC(=S)Nc1c(Cl)cc(Cl)cc1Cl)c1ccccc1 | inactive
CCOc1ccc(/C=N/NC(=O)c2cc3c(OC)cc(OC)c(OC)c3[nH]2)cc1 | inactive
COc1ccc(COc2cc(-c3cccc(OC)c3)nc3ccc(NC(=O)c4ccc(OC)cc4)cc23)cc1 | inactive
COC(=O)/C(=C\Nc1ccc(Cl)cc1Cl)NC(=O)c1ccc(OC)cc1 | inactive
CCC1CC=CC2C1C(=O)N(Cc1ccccc1)C2c1ccoc1 (stereo not drawn) | inactive
CC(=O)Nc1cccc(-c2cc(NC=O)c3ncc(-c4ccc(F)c(Cl)c4)n3c2)c1 | inactive
O=C(NCc1ccco1)C1Cc2c(-c3cccc(F)c3)ccnc2O1 (stereo not drawn) | inactive
CC(=O)Nc1ccc(S(=O)(=O)Nc2nc3ccccc3nc2Sc2nncn2C)cc1 | inactive

SMILES | Potency
C/C(=N\NC(=O)C(C)n1nc(C)c([N+](=O)[O-])c1C)c1ccccc1O (stereo not drawn) | inactive
Cc1c(C(=O)C(=O)N2CCCc3ccccc32)c2ccccc2n1C | inactive
O=C(NNc1ncc(C(F)(F)F)cc1Cl)c1c(Cl)cccc1Cl | inactive
CCOc1cc(/C=C2/SC(=S)N(CC3CCCO3)C2=O)ccc1O (stereo not drawn) | 20.6 µM (active)
CSc1ccc(C2NC(=O)c3ccccc3N2)cc1 (stereo not drawn) | inactive
C#CCSc1nc(-c2cccs2)ccc1C#N | 8.2 µM (active)
COc1ccc(/C=N/NC(=O)c2cccnc2)cc1CSc1ccccn1 | inactive
COc1ccccc1-c1noc(-c2ccc(NCc3ccco3)c([N+](=O)[O-])c2)n1 | 23.1 µM (active)
COc1ccc(C(=O)c2ccc(OC)c(OC)c2OC)cc1 | inactive
CC(C)Cn1c(N)c(C(=O)COC(=O)c2ccc([N+](=O)[O-])o2)c(=O)n(C)c1=O | inactive
COc1ccccc1Nc1cc2cc(Br)ccc2c(=O)[nH]1 | inactive
CCN(CC)c1ccc2cc(-c3nnc(-c4cccc(Cl)c4)o3)c(=O)oc2c1 | 1.3 µM (active)
Cc1ccccc1C1CC(c2cccs2)=NN1S(C)(=O)=O (stereo not drawn) | inactive
CCc1ccc(N=Nc2ccc(O)c3[nH]cnc23)cc1 | 13 µM (active)
Cc1nc(SCC(=O)c2ccccc2)c(C#N)c(-c2ccco2)c1C(=O)NCc1ccco1 | inactive
O=C(CC1CC2CCC1C2)Nc1nc(-c2ccccn2)cs1 (stereo not drawn) | inactive
Nc1nc(-c2cc(O)ccc2[N+](=O)[O-])cc(-c2ccccc2)c1[N+](=O)[O-] | 15.8 µM (active)
CN1C/C(=C/c2cccnc2)C(=O)/C(=C/c2cccnc2)C1 | inactive
COc1ccc(-c2coc3cc4oc(=O)cc(-c5ccccc5)c4cc23)cc1F | inactive
c1cncc(-c2nc(NCc3cccs3)c3ccccc3n2)c1 | inactive
COCCCNC(=S)N/N=C/c1ccc(OC)cc1 | inactive
